Consider 10 compounds from PubChem BioAssay (NCATS).

SMILES strings stand for the structures. Records with an inconclusive call do not appear. A number with no mark means an inactive call. Activity calls are given as the source filed them. Calls come from the whole dose curve; as a rule, active = well fitted inhibition curve with a large enough effect; inconclusive = small, poorly fitted or top-dose-only effect; inactive = flat fitted curve, though single readings scatter.
Potency is the fitted concentration of half-maximal effect.

The subject of the experiment is CP192. Nature of the experiment: qHTS profiling for inhibitors of Plasmodium falciparum proliferation (AID 504749).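 For activity, negative = inhibition: 0% = DMSO vehicle and full inhibition = artemisinin control.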 Note: nearly all actives have a fitted effect of over 60% in size. The settings on record: P. falciparum in erythrocytes, SYBR Green DNA, 72 h; series mostly up to 28.7 µM; activity, negative = inhibition: at the top concentration. The method in brief:
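Fluorescence of SYBR Green-bound parasite DNA, read at 485/535 nm, served as the growth measure. Infected erythrocytes were cultured with compound 72 h; artemisinin (0.29 uM) and DMSO wells defined the normalization range.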
In the case of `CO/N=C(/C(=O)N[C@@H]1C(=O)N2C(C(=O)O)=CCS[C@H]12)c1csc(N)n1`, the “activity, negative = inhibition” value is 3.31%.

With `Cc1cc(CC(C)CC(C)(C)C)n(O)c(=O)c1` (stereo not given), the Potency was 2390 nM (active).

On to `CC1CCC(C(C)C)C(OC(=O)c2ccccc2O)C1` (stereo not given), for which the “activity, negative = inhibition” value was 0.533%.

Turning to `CO[C@@H]1[C@@H](OC2OC(C)C(OC3CC(C)(O)C(OC(=O)CC(C)C)C(C)O3)C(N(C)C)C2O)[C@@H](CC=O)C[C@@H](C)C(=O)/C=C\C2O[C@H]2C[C@@H](C)OC(=O)C[C@H]1OC(C)=O` (stereo not given in full), the “activity, negative = inhibition” value is -7.9%.

As to `CCC(=O)O[C@@H](OP(=O)(CCCCc1ccccc1)CC(=O)N1C[C@H](C2CCCCC2)C[C@H]1C(=O)O)C(C)C` (stereo not given in full), the “activity, negative = inhibition” value was -0.334%.

Consider `CC(=O)O[C@@]12CO[C@@H]1C[C@H](O)[C@@]1(C)C(=O)[C@H](O)C3=C(C)[C@@H](OC(=O)C(O)[C@@H](NC(=O)OC(C)(C)C)c4ccccc4)C[C@@](O)([C@@H](OC(=O)c4ccccc4)[C@H]21)C3(C)C` (stereo not given in full), for which the Potency is 26.9 nM (active).

As to `CC1(C)S[C@@H]2[C@H](NC(=O)COc3ccccc3)C(=O)N2[C@H]1C(=O)O`, the “activity, negative = inhibition” value was 3.27%.

As to `CCN1/C(=C/C=C/C=C/c2sc3ccccc3[n+]2CC)Sc2ccccc21`, the Potency was 5360 nM (active).

As for `Nc1nc(Cl)nc2c1ncn2C1CC(O)C(CO)O1` (stereo not given), the “activity, negative = inhibition” value is -20.6%.

Regarding `O=NCc1ccc([N+](=O)[O-])o1`, the “activity, negative = inhibition” value is 0.966%.
